The values that follow come from PubChem BioAssay AID1220 (Sanford-Burnham Center for Chemical Genomics, 2008).

By inhibition is commonly meant the relative decrease from the control value, in per cent.

The campaign covered roughly 190,000 compounds. About 1,300 (0.68%) were called active. No stated cut-off is given here; in the data, active means inhibition above about 50%; inactive means the rest. The sample as a whole holds a higher share of actives than the screen did.

For this test, the target named is Mannose-6-phosphate isomerase (Homo sapiens) (UniProt P34949). In words: MPI inhibition at elevated mannose 6-phosphate – biochemical, fluorescence intensity, high mannose 6-phosphate, primary screen (AID 1220). To be noted: recombinant PMI enzyme, coupled fluorescence intensity; at 20 µM; stronger effect = higher value.
Chain of Mannose-6-phosphate isomerase (Homo sapiens) (P34949 whole entry, looked up): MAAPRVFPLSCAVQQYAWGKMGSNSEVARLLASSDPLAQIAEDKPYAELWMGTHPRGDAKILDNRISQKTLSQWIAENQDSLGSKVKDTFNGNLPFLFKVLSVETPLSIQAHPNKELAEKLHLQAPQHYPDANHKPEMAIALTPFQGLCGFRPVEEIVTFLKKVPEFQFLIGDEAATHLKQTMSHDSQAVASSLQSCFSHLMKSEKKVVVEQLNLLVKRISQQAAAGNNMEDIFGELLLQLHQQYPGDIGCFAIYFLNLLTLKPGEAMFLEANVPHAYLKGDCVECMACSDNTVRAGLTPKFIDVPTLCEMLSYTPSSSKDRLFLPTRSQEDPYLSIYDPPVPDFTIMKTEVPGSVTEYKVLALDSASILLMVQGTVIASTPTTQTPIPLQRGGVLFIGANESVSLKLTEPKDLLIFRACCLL
`O=C(c1ccncc1)N(c1ccc2oc3c(c2c1)CCCC3)S(=O)(=O)c1cccc([N+](=O)[O-])c1`: the inhibition is 6% (inactive). As for `Cc1cc(/C=C2\NC(=O)N(Cc3ccc(Cl)cc3)C2=O)c(C)n1C`, the inhibition was -58.7% (inactive).

For the compound `NC(=S)N/N=C\c1c2ccccc2cc2ccccc12`, the inhibition is -132% (inactive). With `S=C(Nc1ccc(Cl)c(Cl)c1)N1CCOCC1` the figure was 10.9% (inactive); with `Cc1csc2cc(-c3cccc([N+](=O)[O-])c3)c(-c3cccc([N+](=O)[O-])c3)c[n+]12`, 4.9% (inactive). With `CC1=C/C(=N\OC(=O)/C=C/c2ccccc2)C(C)=CC1=O` the figure was 8.4% (inactive); with `CCCCCn1c(N)c(C#N)c2nc3ccccc3nc21`, 42.7% (inactive); with `O=C(C1=C[C@H](c2csc3ccccc23)C[C@H](OCCCCO)O1)N1CCOCC1`, 9.5% (inactive). As for `COc1ccc(NC(=O)c2ccc(Br)o2)cc1`, the inhibition was 13.3% (inactive). The result for `O=C(COC(=O)c1ccncc1)Nc1cccc(Cl)c1` reads 23.4% (inactive). On to `O=C(CNC(=S)N(CCCN1CCOCC1)Cc1cccs1)N1CCCCCC1`, for which the inhibition was 55.1% (active).

In the case of `Nc1cc(OCC(F)(F)F)cc(OCC(F)(F)F)c1`, the inhibition was 56.9% (active). Consider `O=C1CNC(=O)/C1=C\c1ccc(O)cc1`, for which the inhibition was -3.7% (inactive). Take `Cc1nc2cc(NCc3nc4ccccc4n3Cc3ccccc3)ccc2n1C`: the inhibition was 20% (inactive). The result for `Cc1cc(Nc2ccccc2)nc(N2CCOCC2)n1` reads -4.3% (inactive); that for `COc1cccc(CNC(=O)CCC2CCCN(C(=O)CCC(F)(F)F)C2)c1` (stereo unspecified), 7.7% (inactive). With `Cc1nc(N)sc1-c1csc(N(C)c2ccc(O)cc2)n1`, the inhibition is 56.3% (active). With `Cc1ccnc(NC(=O)C(C)n2cc([N+](=O)[O-])cn2)c1` (stereo unspecified) the figure was -10.1% (inactive); with `O=[N+]([O-])c1cc(C(F)(F)F)ccc1NCCOc1ccccc1`, 9% (inactive); with `COC(=O)C(C)Sc1nc(N)c(NC(=O)c2ccco2)c(=O)[nH]1` (stereo unspecified), 1.6% (inactive). As to `Cc1cc(C)nc(-n2cc(C(=O)c3cc(F)ccc3O)cn2)n1`, the inhibition was 52.4% (active). The result for `COc1cc(C2CC(=O)NC3=C2C(=O)CC(C)(C)C3)ccc1O` (stereo unspecified) reads 4.3% (inactive). Regarding `CCN1C2=C(C(=O)CCC2)C(c2ccc(O)cc2)C2=C1CCCC2=O`, the inhibition is -9.2% (inactive). With `COC(=O)c1ccccc1NC1OC(=O)c2ccccc21` (stereo unspecified) the figure was 8.6% (inactive); with `Cc1ccnc(Nc2nc(-c3c(C)nc4sccn34)cs2)c1`, 19.1% (inactive). With `Oc1ccc2ccccc2c1C1Nc2cccc3cccc(c23)N1` the figure was 10.6% (inactive); with `CCCC(=O)Nc1cc(OC)c(NC(=O)NC2CCCCC2)cc1OC`, 51.8% (active).

As for `CN(C)C=Nc1ncc2c3ccccc3n(CCN(C)C)c2c1C#N`, the inhibition was 17.9% (inactive). The result for `CCN1CCC(NC(=O)Nc2ccc(F)cc2F)CC1` reads -11.5% (inactive). The result for `COc1ccc(NC(=S)Nc2ncccc2C)cc1OC` reads 55.1% (active); that for `CCOc1ccc(C(C)NC(=O)CCC(=O)O)cc1` (stereo unspecified), 1.9% (inactive); that for `CCOc1ccccc1NC(=O)COC(=O)C(CC)c1ccccc1` (stereo unspecified), 64.5% (active). As to `CC(C)C(=O)Nc1ncc2c(n1)CC(c1cccs1)CC2=O` (stereo unspecified), the inhibition is 4% (inactive).

For the compound `Cc1ccc(C(=O)N/C(=C\c2cccs2)c2nc3ccccc3[nH]2)cc1`, the inhibition is 57.5% (active). With `S=C(NCc1ccc(Cl)c(Cl)c1)Nc1ccc2c(c1)OCO2` the figure was 10.2% (inactive); with `COc1cccc(CNC(=O)c2nnn(-c3ccc(OC(F)(F)F)cc3)c2N)c1`, -5.4% (inactive). With `CC1CCCCN1C(=O)C12CCC(C)(C(=O)C1)C2(C)C` (stereo unspecified) the figure was 48.1% (inactive); with `O=C(CN(C(=O)CNC(=O)c1cccs1)c1ccc2c(c1)OCCO2)NC1CCCC1`, 4.5% (inactive); with `COc1cc(NC(=O)COC(=O)C2CC2)c(C)cc1[N+](=O)[O-]`, -8% (inactive). With `Fc1ccc(/C=N/N2CCOCC2)c(F)c1` the figure was 8.8% (inactive); with `CC(C(=O)N1CCCc2c1c(=O)oc1ccc(O)cc21)N1CCc2ccccc2C1` (stereo unspecified), 69% (active); with `CCCN(CCC)C(=S)NC(=O)c1ccc(Cl)cc1Cl`, 87.2% (active). On to `COc1ccc(-n2cc(CNCCCn3ccnc3)c(-c3ccccc3Cl)n2)cc1`, for which the inhibition was 1.9% (inactive). With `CCc1cc(C(=O)Cc2cnn(-c3ccccc3)c2)c(O)cc1O` the figure was 15.5% (inactive). The result for `CCc1ccc(C2CC(=O)N3CN(c4ccccc4)CSC3=C2C#N)cc1` (stereo unspecified) reads -47.1% (inactive). The result for `CCCCCC(=O)NC(CC(=O)OC)c1ccc2c(c1)OCO2` (stereo unspecified) reads 2.2% (inactive); that for `Cc1ccc(/C=c2/sc3n(c2=O)CCCN=3)o1`, -24.9% (inactive). Consider `O=C(c1cc2nc(-c3ccc(Cl)cc3)cc(C(F)(F)F)n2n1)N1CCOCC1`, for which the inhibition is 9.1% (inactive).

As to `CC(C)N1C(=O)S/C(=C/c2ccc(Sc3nc4ccccc4[nH]3)o2)C1=O`, the inhibition was 13.6% (inactive).

For `Oc1ccc2ccccc2c1Br`, the inhibition was 52.5% (active). Take `CC1=C(C(=O)Nc2ccccc2)C(c2cccs2)NC(=O)N1` (stereo unspecified): the inhibition is -0.7% (inactive). With `O=C(COc1ccc2ccccc2c1)Nc1ccc2c3c(cccc13)CC2` the figure was -1.8% (inactive); with `O=C(c1ccccc1)c1cccc(NC(=O)c2ccc(Br)o2)c1`, 6.2% (inactive). The result for `CCOC(=O)C(C)Oc1cccc2c(=O)n(CC(=O)Nc3ccc(OCC)cc3)ccc12` (stereo unspecified) reads 7.6% (inactive); that for `COc1ccc(CCn2nnnc2C(CC(C)C)N2CCN(c3ncccn3)CC2)cc1OC` (stereo unspecified), 7.5% (inactive); that for `COc1ccc(-c2nc(C#N)c(N3CCN(c4cccc(Cl)c4)CC3)o2)cc1OC`, 4.2% (inactive). With `CCN(CC)CCCNC(=O)CSc1c2c(nc3cc(Cl)ccc13)CCCC2` the figure was -5.8% (inactive).

For the compound `Cc1ccc(C(=O)/C=C/c2c[nH]c3ccccc23)cc1`, the inhibition was 54.4% (active). The result for `Nc1nc(SCC(=O)NCCOCCO)nc2sc3c(c12)CCCC3` reads 2.8% (inactive); that for `Cc1cc(C)cc(NC(=S)Nc2ccc3cn[nH]c3c2)c1`, 21.3% (inactive); that for `CCCCOc1ccc(CN2CCCCC2)cc1`, 14.9% (inactive). `Cc1ccc2c(c1)-c1ccccc1S(=O)(=O)N2`: the inhibition was -0.5% (inactive). The result for `CCC(=O)c1ccc(N2CCN(C(=O)c3ccc(Br)cc3)CC2)c(F)c1` reads 9.1% (inactive). The result for `COc1ccc(CCN2CC(C#N)=C3c4cc(OC)c(OC)cc4CCN3C2)cc1OC` reads 21.4% (inactive). Consider `COc1ccc(NC(=O)C(c2cc3c(cc2[N+](=O)[O-])OCO3)N(C)C)cc1` (stereo unspecified), for which the inhibition is 55.6% (active). With `CCN(CC)S(=O)(=O)c1cc(-c2nnc(-c3ccc(Br)cc3)o2)ccc1Cl` the figure was 3.4% (inactive); with `CN(C)CCCCOc1cccc(Br)c1`, -14% (inactive); with `COc1cc(C(=O)O/N=C2/C=CC(=O)C(C)=C2C)cc(OC)c1OC`, 66% (active). The result for `Cc1ccc(NCCC(=O)c2cccc([N+](=O)[O-])c2)cc1` reads 39.2% (inactive); that for `Cc1nc2cc3nc(C(F)(F)F)[nH]c3cc2[nH]1`, 52.2% (active). The result for `CCN(CC(=O)NCc1cccs1)C(=O)CCc1c[nH]c2ccccc12` reads 8.8% (inactive); that for `Cc1cccc(CCN(CC(=O)NC2CCCCC2)C(=O)c2csnn2)c1`, -6% (inactive); that for `COc1ccc2nc(C(C)O)[nH]c2c1` (stereo unspecified), 13.3% (inactive).

Take `CN(C)c1nc(OCCOC(=O)c2ccccc2)nc(N(C)C)n1`: the inhibition was 10% (inactive). The result for `CCC(CC)c1nnc(NC(=O)c2ccco2)s1` reads 8.5% (inactive). On to `CC1=CC(C)(C)N(C(=O)CSc2ncn[nH]2)c2ccccc21`, for which the inhibition was -9.5% (inactive). With `O=C(N/N=C/c1ccco1)C1CC1c1ccccc1` (stereo unspecified) the figure was 0.2% (inactive).

Turning to `Cc1ccc(S(=O)(=O)N2CCCC2C(=O)Nc2nc3ccccc3s2)cc1` (stereo unspecified), the inhibition is 17.6% (inactive).

`COc1ccc(NCc2nnc(SCC(=O)Nc3ccc(OC)cc3)n2C)cc1`: the inhibition was -0.9% (inactive). With `Cc1cc(C)cc(NC(=S)Nc2cccc3cnccc23)c1` the figure was 59.3% (active); with `CCNc1ccc(C(=O)OCC)cc1NC(=O)c1cccc(S(=O)(=O)N2CCOCC2)c1`, 8.8% (inactive). Turning to `CCNc1nc(NC(C)C)nc(N(n2cnnc2)S(=O)(=O)c2ccc(C)cc2)n1`, the inhibition was 5.3% (inactive). The result for `CCCn1c(C)cc(C(=O)COc2ccc(C)nc2[N+](=O)[O-])c1C` reads 3.2% (inactive). The result for `O=C(OCCN1CCOCC1)c1cccs1` reads 9% (inactive); that for `CC(C)OC(=O)CN1C(=O)S/C(=C/c2ccc(N3CCCCC3)o2)C1=O`, 25% (inactive). The result for `CCCC(=O)Nc1ccc(C(N)=O)cc1` reads 5.2% (inactive). Take `Cc1cc(C)c2c3c(sc2n1)C(c1cccc(F)c1)C(C#N)=C(N)O3` (stereo unspecified): the inhibition is -7% (inactive). Consider `CO[C@H]1C=CO[C@@]2(C)Oc3c(C)c(O)c4c(O)c(c(C=NN5CCN(C)CC5)c(O)c4c3C2=O)NC(=O)C(C)=CC=C[C@H](C)[C@H](O)[C@@H](C)[C@@H](O)[C@@H](C)[C@H](OC(C)=O)[C@@H]1C`, for which the inhibition was 42.7% (inactive). With `COc1ccc(N2CCN(CC(=O)NC(=O)NC(C)(C)C)CC2)cc1` the figure was 12.2% (inactive). The result for `Oc1ccc(C=Nc2cccc3ncccc23)c(O)c1` reads 38.7% (inactive); that for `Oc1ccc(NCc2cccc(OCc3ccc(F)cc3)c2)cc1`, 51.3% (active); that for `Cc1ccc(S(=O)(=O)N2CCN(CC(=O)NC3CCCc4ccccc43)CC2)cc1C` (stereo unspecified), 13.8% (inactive). With `O=C(Nc1ccc(N2CCOCC2)cc1)c1ccccc1SCC(=O)N1CCCC1` the figure was 4.1% (inactive); with `CCOC(=O)CC1C(=O)NCCN1S(=O)(=O)c1ccccc1` (stereo unspecified), -2.9% (inactive); with `O=C(Oc1c(CN2CCOCC2)cc(Cl)c2cccnc12)c1ccccc1`, 56.3% (active). For `COc1ccc(-n2c3nc4ccccc4nc3c3c(=N)oc(C)nc32)cc1`, the inhibition was 55.9% (active).
